Among the targets are dAsCas12a S542R (Acidaminococcus sp., UniProt U2UMQ6 1-1307, S542R;D908A;E993A;D1235A); d-enCas12a (Acidaminococcus sp., UniProt U2UMQ6 1-1307, E174R;S542R;K548R;D908A;E993A;D1235A); d-enCas12a-Ultra (Acidaminococcus sp., UniProt U2UMQ6 1-1307, E174R;S542R;K548R;M537R;F870L;D908A;E993A;D1235A).
Holding throughout (test): Spec-seq (native PAGE EMSA with sequencing of bound and unbound); 25 mM Tris-HCl pH 7.4, 150 mM KCl, 5 mM MgCl2, 10% glycerol, 1 mM DTT, 40 ng/uL salmon sperm DNA; 400 nM Cas12a, 480 nM crRNA, 50 nM library, 37 C 1 h; native PAGE at room temperature; high values mean tight binding
What all share (settings): protein: recombinant
(In general: In EMSA bound probe runs differently from free probe, usually more slowly.)
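Note: relative affinity from the bound to unbound sequence frequency ratio in Spec-seq.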

B1: CAGA (dsDNA)
DNA 1: GCTATCTAGTGCTCAGTACGCACTGCAGAAGGAAACTTCTGGCAGGACCAGGTCATGAGATCGGAAGAGCACACGTCTGAACTCCAGTCA
DNA 2: TGACTGGAGTTCAGACGTGTGCTCTTCCGATCTCATGACCTGGTCCTGCCAGAAGTTTCCTTCTGCAGTGCGTACTGAGCACTAGATAGC
RNA: AAUUUCUACUCUUGUAGAUAGGAAACUUCUGGCAGGACC
In the case of B1, the binding signal with dAsCas12a S542R is -8.93 lnKA; with d-enCas12a it was -5.81 lnKA; with d-enCas12a-Ultra it was -3.41 lnKA.

B2: CGAT (dsDNA)
DNA 1: GCTATCTAGTGCTCAGTACGCACTGCGATAGGAAACTTCTGGCAGGACCAGGTCATGAGATCGGAAGAGCACACGTCTGAACTCCAGTCA
DNA 2: TGACTGGAGTTCAGACGTGTGCTCTTCCGATCTCATGACCTGGTCCTGCCAGAAGTTTCCTATCGCAGTGCGTACTGAGCACTAGATAGC
RNA: AAUUUCUACUCUUGUAGAUAGGAAACUUCUGGCAGGACC
With B2, the values for the binding signal in the test with dAsCas12a S542R, with d-enCas12a and with d-enCas12a-Ultra were -8.8 lnKA, -5.8 lnKA and -3.4 lnKA, respectively.

B3: CCAC (dsDNA)
DNA 1: GCTATCTAGTGCTCAGTACGCACTGCCACAGGAAACTTCTGGCAGGACCAGGTCATGAGATCGGAAGAGCACACGTCTGAACTCCAGTCA
DNA 2: TGACTGGAGTTCAGACGTGTGCTCTTCCGATCTCATGACCTGGTCCTGCCAGAAGTTTCCTGTGGCAGTGCGTACTGAGCACTAGATAGC
RNA: AAUUUCUACUCUUGUAGAUAGGAAACUUCUGGCAGGACC
B3: the binding signal with dAsCas12a S542R was -8.4 lnKA; with d-enCas12a, -5.65 lnKA; with d-enCas12a-Ultra, -3.37 lnKA.

B4: CCAG (dsDNA)
DNA 1: GCTATCTAGTGCTCAGTACGCACTGCCAGAGGAAACTTCTGGCAGGACCAGGTCATGAGATCGGAAGAGCACACGTCTGAACTCCAGTCA
DNA 2: TGACTGGAGTTCAGACGTGTGCTCTTCCGATCTCATGACCTGGTCCTGCCAGAAGTTTCCTCTGGCAGTGCGTACTGAGCACTAGATAGC
RNA: AAUUUCUACUCUUGUAGAUAGGAAACUUCUGGCAGGACC
Take B4: the binding signal with dAsCas12a S542R was -8.95 lnKA; with d-enCas12a, -5.72 lnKA; with d-enCas12a-Ultra it was -3.45 lnKA.

B5: CAGG (dsDNA)
DNA 1: GCTATCTAGTGCTCAGTACGCACTGCAGGAGGAAACTTCTGGCAGGACCAGGTCATGAGATCGGAAGAGCACACGTCTGAACTCCAGTCA
DNA 2: TGACTGGAGTTCAGACGTGTGCTCTTCCGATCTCATGACCTGGTCCTGCCAGAAGTTTCCTCCTGCAGTGCGTACTGAGCACTAGATAGC
RNA: AAUUUCUACUCUUGUAGAUAGGAAACUUCUGGCAGGACC
As for B5, the binding signal with dAsCas12a S542R was -8.98 lnKA; with d-enCas12a, -5.82 lnKA; in the test with d-enCas12a-Ultra, -3.56 lnKA.

B6: CAGC (dsDNA)
DNA 1: GCTATCTAGTGCTCAGTACGCACTGCAGCAGGAAACTTCTGGCAGGACCAGGTCATGAGATCGGAAGAGCACACGTCTGAACTCCAGTCA
DNA 2: TGACTGGAGTTCAGACGTGTGCTCTTCCGATCTCATGACCTGGTCCTGCCAGAAGTTTCCTGCTGCAGTGCGTACTGAGCACTAGATAGC
RNA: AAUUUCUACUCUUGUAGAUAGGAAACUUCUGGCAGGACC
Take B6: the binding signal was -8.95 lnKA with dAsCas12a S542R, -5.94 lnKA in the test with d-enCas12a and -3.45 lnKA with d-enCas12a-Ultra.

B7: CCGA (dsDNA)
DNA 1: GCTATCTAGTGCTCAGTACGCACTGCCGAAGGAAACTTCTGGCAGGACCAGGTCATGAGATCGGAAGAGCACACGTCTGAACTCCAGTCA
DNA 2: TGACTGGAGTTCAGACGTGTGCTCTTCCGATCTCATGACCTGGTCCTGCCAGAAGTTTCCTTCGGCAGTGCGTACTGAGCACTAGATAGC
RNA: AAUUUCUACUCUUGUAGAUAGGAAACUUCUGGCAGGACC
In the case of B7, the binding signal is -8.62 lnKA in the test with dAsCas12a S542R, -5.74 lnKA in the test with d-enCas12a and -3.44 lnKA with d-enCas12a-Ultra.

B8: CCGC (dsDNA)
DNA 1: GCTATCTAGTGCTCAGTACGCACTGCCGCAGGAAACTTCTGGCAGGACCAGGTCATGAGATCGGAAGAGCACACGTCTGAACTCCAGTCA
DNA 2: TGACTGGAGTTCAGACGTGTGCTCTTCCGATCTCATGACCTGGTCCTGCCAGAAGTTTCCTGCGGCAGTGCGTACTGAGCACTAGATAGC
RNA: AAUUUCUACUCUUGUAGAUAGGAAACUUCUGGCAGGACC
In the case of B8, the figures for the binding signal in the test with dAsCas12a S542R, with d-enCas12a and with d-enCas12a-Ultra were -8.39 lnKA, -5.85 lnKA and -3.33 lnKA, respectively.

B9: CCGT (dsDNA)
DNA 1: GCTATCTAGTGCTCAGTACGCACTGCCGTAGGAAACTTCTGGCAGGACCAGGTCATGAGATCGGAAGAGCACACGTCTGAACTCCAGTCA
DNA 2: TGACTGGAGTTCAGACGTGTGCTCTTCCGATCTCATGACCTGGTCCTGCCAGAAGTTTCCTACGGCAGTGCGTACTGAGCACTAGATAGC
RNA: AAUUUCUACUCUUGUAGAUAGGAAACUUCUGGCAGGACC
With B9, the binding signal with dAsCas12a S542R is -8.47 lnKA; with d-enCas12a it was -5.88 lnKA; with d-enCas12a-Ultra, -3.38 lnKA.

B10: CGAC (dsDNA)
DNA 1: GCTATCTAGTGCTCAGTACGCACTGCGACAGGAAACTTCTGGCAGGACCAGGTCATGAGATCGGAAGAGCACACGTCTGAACTCCAGTCA
DNA 2: TGACTGGAGTTCAGACGTGTGCTCTTCCGATCTCATGACCTGGTCCTGCCAGAAGTTTCCTGTCGCAGTGCGTACTGAGCACTAGATAGC
RNA: AAUUUCUACUCUUGUAGAUAGGAAACUUCUGGCAGGACC
Consider B10, for which the binding signal was -8.8 lnKA with dAsCas12a S542R, -5.58 lnKA with d-enCas12a and -2.94 lnKA in the test with d-enCas12a-Ultra.

B11: CCAT (dsDNA)
DNA 1: GCTATCTAGTGCTCAGTACGCACTGCCATAGGAAACTTCTGGCAGGACCAGGTCATGAGATCGGAAGAGCACACGTCTGAACTCCAGTCA
DNA 2: TGACTGGAGTTCAGACGTGTGCTCTTCCGATCTCATGACCTGGTCCTGCCAGAAGTTTCCTATGGCAGTGCGTACTGAGCACTAGATAGC
RNA: AAUUUCUACUCUUGUAGAUAGGAAACUUCUGGCAGGACC
As to B11, the binding signal with dAsCas12a S542R was -8.87 lnKA; in the test with d-enCas12a, -5.81 lnKA; in the test with d-enCas12a-Ultra, -3.45 lnKA.

B12: CAGT (dsDNA)
DNA 1: GCTATCTAGTGCTCAGTACGCACTGCAGTAGGAAACTTCTGGCAGGACCAGGTCATGAGATCGGAAGAGCACACGTCTGAACTCCAGTCA
DNA 2: TGACTGGAGTTCAGACGTGTGCTCTTCCGATCTCATGACCTGGTCCTGCCAGAAGTTTCCTACTGCAGTGCGTACTGAGCACTAGATAGC
RNA: AAUUUCUACUCUUGUAGAUAGGAAACUUCUGGCAGGACC
For the molecule B12, the binding signal was -8.61 lnKA with dAsCas12a S542R, -5.67 lnKA in the test with d-enCas12a and -3.37 lnKA with d-enCas12a-Ultra.

B13: CGAA (dsDNA)
DNA 1: GCTATCTAGTGCTCAGTACGCACTGCGAAAGGAAACTTCTGGCAGGACCAGGTCATGAGATCGGAAGAGCACACGTCTGAACTCCAGTCA
DNA 2: TGACTGGAGTTCAGACGTGTGCTCTTCCGATCTCATGACCTGGTCCTGCCAGAAGTTTCCTTTCGCAGTGCGTACTGAGCACTAGATAGC
RNA: AAUUUCUACUCUUGUAGAUAGGAAACUUCUGGCAGGACC
As to B13, the binding signal is -8.66 lnKA in the test with dAsCas12a S542R, -5.81 lnKA in the test with d-enCas12a and -3.32 lnKA in the test with d-enCas12a-Ultra.

B14: CCCT (dsDNA)
DNA 1: GCTATCTAGTGCTCAGTACGCACTGCCCTAGGAAACTTCTGGCAGGACCAGGTCATGAGATCGGAAGAGCACACGTCTGAACTCCAGTCA
DNA 2: TGACTGGAGTTCAGACGTGTGCTCTTCCGATCTCATGACCTGGTCCTGCCAGAAGTTTCCTAGGGCAGTGCGTACTGAGCACTAGATAGC
RNA: AAUUUCUACUCUUGUAGAUAGGAAACUUCUGGCAGGACC
For the molecule B14, the figures for the binding signal with dAsCas12a S542R, with d-enCas12a and in the test with d-enCas12a-Ultra were -7.57 lnKA, -5.17 lnKA and -1.7 lnKA, respectively.

B15: CGAG (dsDNA)
DNA 1: GCTATCTAGTGCTCAGTACGCACTGCGAGAGGAAACTTCTGGCAGGACCAGGTCATGAGATCGGAAGAGCACACGTCTGAACTCCAGTCA
DNA 2: TGACTGGAGTTCAGACGTGTGCTCTTCCGATCTCATGACCTGGTCCTGCCAGAAGTTTCCTCTCGCAGTGCGTACTGAGCACTAGATAGC
RNA: AAUUUCUACUCUUGUAGAUAGGAAACUUCUGGCAGGACC
B15: the binding signal in the test with dAsCas12a S542R was -8.83 lnKA; with d-enCas12a, -5.83 lnKA; with d-enCas12a-Ultra it was -3.31 lnKA.

B16: CCAA (dsDNA)
DNA 1: GCTATCTAGTGCTCAGTACGCACTGCCAAAGGAAACTTCTGGCAGGACCAGGTCATGAGATCGGAAGAGCACACGTCTGAACTCCAGTCA
DNA 2: TGACTGGAGTTCAGACGTGTGCTCTTCCGATCTCATGACCTGGTCCTGCCAGAAGTTTCCTTTGGCAGTGCGTACTGAGCACTAGATAGC
RNA: AAUUUCUACUCUUGUAGAUAGGAAACUUCUGGCAGGACC
Turning to B16, the figures for the binding signal with dAsCas12a S542R, with d-enCas12a and in the test with d-enCas12a-Ultra were -8.66 lnKA, -5.83 lnKA and -3.39 lnKA, respectively.

B17: CATT (dsDNA)
DNA 1: GCTATCTAGTGCTCAGTACGCACTGCATTAGGAAACTTCTGGCAGGACCAGGTCATGAGATCGGAAGAGCACACGTCTGAACTCCAGTCA
DNA 2: TGACTGGAGTTCAGACGTGTGCTCTTCCGATCTCATGACCTGGTCCTGCCAGAAGTTTCCTAATGCAGTGCGTACTGAGCACTAGATAGC
RNA: AAUUUCUACUCUUGUAGAUAGGAAACUUCUGGCAGGACC
B17: the binding signal in the test with dAsCas12a S542R was -8.56 lnKA; in the test with d-enCas12a, -5.39 lnKA; in the test with d-enCas12a-Ultra, -2.95 lnKA.

The record behind these values is publication PMC8222333, “AsCas12a ultra nuclease facilitates the rapid generation of therapeutic cell medicines”.
